Screening data as filed in PubChem BioAssay.
Yp Topo-I inh: Yersinia pestis topoisomerase I inhibitors, primary screen, biochemical, cleavage product accumulation, plate reader, single point. DNA topoisomerase I (Yersinia pestis CO92). Y. pestis Topo-I cleavage product accumulation. activity, % at 10 µM. hit rate 0.064% among 360,000; in the data active = activity above about 50%, passing the limit was not always enough
PfHsp40 rescue: rescue of yeast from PfHsp40 toxicity, primary screen, S. cerevisiae, ATP luminescence | S. cerevisiae expressing PfHsp40, growth rescue | growth rescue, % at 12.5 µM | hit rate 0.68% among 340,000 | AID 504582, 2011; in the data active = growth rescue above about 28%, passing the limit was not always enough;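 note: yeast W303a lacking pdr1 and pdr3 grown in galactose medium; growth measured after three days at 30 °C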
PrP UTR inh: inhibition of PrP 5' UTR reporter expression | cell-based PrP 5' UTR mRNA reporter, plate reader | inhibition, % (concentration not given with the values) | hit rate 0.35% among 340,000 | AID 488862, 2010; in the data active = inhibition above about 52%
RN4220 kill: growth inhibition of S. aureus RN4220, primary screen, OD600 | 16 h | inhibition, % (test concentration not listed) | hit rate 0.33% among 330,000; in the data active = inhibition above about 85%
ugtP null kill: growth inhibition of ugtP-null S. aureus, primary screen, RN4220 ugtP deletion, OD600. 16 h. growth inhibition, % (concentration not given with the values). hit rate 0.54% among 330,000. AID 1259309, 2017; in the data active = growth inhibition above about 68%
BJeLR lethal: MLPCN primary cell-based screen for lethality selective to Ras in HRASV12 cells; inhibition, % (no concentration beside the values); BJeLR (HRASV12) viability, CellTiter-Glo ATP luminescence, 48 h; hit rate 0.17% among 300,000; AID 1554, 2009; in the data active = inhibition above about 50%
Each line names hits and unclear results; the compound was inactive in the other large screens. Rows were chosen to be rich in hits. Some 1.4% of all compounds tested hit in one or more screens of this group.

Clc1ccc(OCCSc2ncccn2)c2ccccc12	ugtP null kill 96
CC(C)Oc1ccc(Cc2cnc(N)nc2N)cc1	ugtP null kill 91
NC(=O)C1CCN(C2CC(=O)N(c3cccc(F)c3)C2=O)CC1 (stereo not drawn)	none
CCOC(=O)C1CCN(C2CC(=O)N(c3cccc(Cl)c3)C2=O)CC1 (stereo not drawn)	PfHsp40 rescue 176
CCCCCCCCCCCCCCCCn1cc[n+](CC(C)=O)c1	RN4220 kill 100, ugtP null kill 101 (no result: BJeLR lethal)
CCOC(=O)C1C2COc3ccc(OC)cc3C2N2C(=O)CN(CC3CCCO3)C(=O)[C@@]12C (stereo partly drawn)	none (no result: Yp Topo-I inh, PfHsp40 rescue, PrP UTR inh, BJeLR lethal)
CCc1ccc(S(=O)(=O)/N=C2/C=C(Sc3ncn[nH]3)C(=O)c3ccccc32)cc1	PfHsp40 rescue 179 (no result: RN4220 kill, ugtP null kill, BJeLR lethal)
COc1ccc(C#Cc2c(-c3ccccc3)n(-c3ccccc3)c3ccc(CO)cc23)cc1	PfHsp40 rescue 65 (no result: BJeLR lethal)
Cc1ccccc1Oc1nc(-c2ccccn2)nc2ccccc12	PfHsp40 rescue 245
CCCCCCCCC[n+]1cccc2c3ccccc3ccc21	RN4220 kill 100, ugtP null kill 100
O=C(Nc1nnc(-c2ccc3c(c2)CCCC3)o1)C1CCCCC1	none
O=C(Nc1cccc(Cl)c1)N(CCCN1CCOCC1)Cc1ccccc1F	none
COC(=O)c1ccc(-c2ccco2)n1Cc1cc(C)ccc1C	none
COc1ccc2cnn(-c3ccccc3)c(=O)c2c1OC	PfHsp40 rescue 65.5
O=C1C(=Cc2ccncc2)CCCc2ccccc21	none (no result: PfHsp40 rescue, PrP UTR inh, RN4220 kill, ugtP null kill, BJeLR lethal)
CCC(C)C(CNC)NCC(Cc1cccc2ccccc12)NCCc1cccc(C(F)(F)F)c1 (stereo not drawn)	RN4220 kill 101, ugtP null kill 100 (no result: Yp Topo-I inh, PfHsp40 rescue, PrP UTR inh, BJeLR lethal)
CC(=NNC(=O)COc1ccccc1-c1ccccc1)c1ccccn1	none (no result: Yp Topo-I inh, PfHsp40 rescue, PrP UTR inh, BJeLR lethal)
O=C(COc1c(Br)cc(Br)c2cccnc12)N1CCc2ccccc2C1	Yp Topo-I inh 57 (no result: PrP UTR inh)
O=S(=O)(c1ccc(F)cc1)N1CCCC1	PfHsp40 rescue 37
CC1CN(C(C)CO)C(=O)c2cccc(NC(=O)c3ccc(-c4nccs4)cc3)c2OC1CN(C)C(=O)Nc1cccc2ccccc12 (stereo not drawn)	none (no result: Yp Topo-I inh, PfHsp40 rescue, PrP UTR inh, BJeLR lethal)
C#CCOCCOCCOCCNc1nc(N2CCN(C(=O)C(CCC(=O)O)n3cc(C(N)Cc4ccc(O)cc4)nn3)CC2)nc(N2CCN(C(=O)C(Cc3cc4ccccc4[nH]3)n3cc(C(N)CC(C)C)nn3)CC2)n1 (stereo not drawn)	none (no result: Yp Topo-I inh, PfHsp40 rescue, PrP UTR inh, BJeLR lethal)
CC(C)(C)OC(=O)CNC(=O)c1[nH]cnc1C(=O)NC(Cc1ccccc1)C(=O)OCc1ccccc1 (stereo not drawn)	none (no result: Yp Topo-I inh, PfHsp40 rescue, PrP UTR inh, BJeLR lethal)
COc1ccccc1NC(CC(=O)c1ccccc1)C(=O)OCC(=O)c1ccc(C)cc1 (stereo not drawn)	ugtP null kill 84
C#CCN(C[C@@H](CC(C)C)NC(=O)OC(C)(C)C)S(=O)(=O)c1ccc(Br)cc1F	Yp Topo-I inh 53 (no result: RN4220 kill, ugtP null kill, BJeLR lethal)
O=C(Nc1ccccc1)C1=CC(c2ccc(C(F)(F)F)cc2)CC(OCCCCO)O1 (stereo not drawn)	none (no result: Yp Topo-I inh, PfHsp40 rescue, PrP UTR inh, BJeLR lethal)
Cc1ccc(CN2C(CC(C)C)COCCS2(=O)=O)cc1 (stereo not drawn)	none (no result: Yp Topo-I inh, PfHsp40 rescue, PrP UTR inh, BJeLR lethal)
Cc1cccc(Oc2nc(-c3ccccn3)nc3ccccc23)c1	PfHsp40 rescue 195
O=c1c2ccccc2nc(-c2ccc(-c3ccccc3)cc2)n1-c1ccncc1	PfHsp40 rescue 341
CC(=O)CC1c2ccccc2S(=O)(=O)N1C1CCCCC1 (stereo not drawn)	none (no result: Yp Topo-I inh, PfHsp40 rescue, PrP UTR inh, BJeLR lethal)
COc1cc2c(cc1OC)C(c1ccccc1)NCC2 (stereo not drawn)	none
COc1cc(Cc2cc(N)nc(N)n2)cc(OC)c1OC	RN4220 kill 98, ugtP null kill 100
Cc1cccc(Nc2nc(-c3ccc(O)cc3O)cs2)n1	PfHsp40 rescue 121
CCn1c(=O)c(C(=O)NNC(=O)c2cccc(Cl)c2)c(O)c2ccccc21	RN4220 kill 100.0, ugtP null kill 100.1
Cc1ccc(NS(=O)(=O)c2ccc(C(=O)N3CCCC(C(F)(F)F)C3)cc2)cc1 (stereo not drawn)	PfHsp40 rescue 51
COc1ccc(OC)c(-c2c3cc(O)c(=O)cc-3oc3cc(O)c(O)cc23)c1	PfHsp40 rescue 287 (no result: RN4220 kill, ugtP null kill, BJeLR lethal)
Cc1c(C(=O)N2CC3(CC(c4cccc(NC(=O)C5CCC(=O)N5)c4)=NO3)CC2C(N)=O)cc([N+](=O)[O-])cc1[N+](=O)[O-] (stereo not drawn)	none (no result: Yp Topo-I inh, PfHsp40 rescue, PrP UTR inh, BJeLR lethal)
CC=C(C)C(=O)OC1c2cc(OC)c(OC)c(OC)c2-c2c(cc3c(c2OC)OCO3)CC(C)[C@]1(C)O (stereo partly drawn)	none (no result: Yp Topo-I inh, PfHsp40 rescue, PrP UTR inh, BJeLR lethal)
Cc1cc(Cl)ccc1C(=O)C1CCCN(C(=O)c2cncs2)C1 (stereo not drawn)	PfHsp40 rescue 376.6
COC(=O)c1ccc(Oc2ccc(C(C)(C)C)cc2)c([N+](=O)[O-])c1	ugtP null kill 95
CNC(=O)c1cc(Cl)c(OC)c(OC)c1	none
CC=C(C)C(=O)NCCN1C2=NCC(Cc3ccc(O)cc3)N2CC1Cc1ccc(O)cc1 (stereo not drawn)	none (no result: Yp Topo-I inh, PfHsp40 rescue, PrP UTR inh, BJeLR lethal)
Cn1c(=O)c(C(=O)NNC(=O)c2cccc(Cl)c2)c(O)c2ccccc21	RN4220 kill 100.4, ugtP null kill 100.2
O=C(Nc1ccc(Cl)cc1C(=O)Nc1ccc(Br)cn1)c1ccco1	PfHsp40 rescue 270
COc1ccccc1CN1Cc2cccc3c2C(CC1=O)C(O)C(O)C3 (stereo not drawn)	none (no result: Yp Topo-I inh, PfHsp40 rescue, PrP UTR inh, BJeLR lethal)
CCCN1CCC(=O)N(C(CSc2ccccc2)CC(C)C)CC1 (stereo not drawn)	none (no result: Yp Topo-I inh, PfHsp40 rescue, PrP UTR inh, BJeLR lethal)
CN1CCC(=O)N(C(CO)c2ccccc2)CC1 (stereo not drawn)	none (no result: Yp Topo-I inh, PfHsp40 rescue, PrP UTR inh, BJeLR lethal)
CC(=O)c1cnn(-c2ccccc2)c1C	none
CCCNC(=S)N1CCN(c2nc(C)nc3sc4c(c23)CCCC4)CC1	PfHsp40 rescue 32
COc1ccc(/C=N/Nc2cc(C)nc(-n3nc(C)cc3C)n2)cc1	PfHsp40 rescue 272 (no result: RN4220 kill, ugtP null kill)
COc1ccc(C2CC(=O)C=C(c3cc4ccccc4s3)C2)cc1OC (stereo not drawn)	none (no result: Yp Topo-I inh, PfHsp40 rescue, PrP UTR inh, BJeLR lethal)
COc1ccc2c(c1)OCC1C2N2C(=O)CNC(=O)[C@@]2(C)C1c1ccccc1 (stereo partly drawn)	none (no result: Yp Topo-I inh, PfHsp40 rescue, PrP UTR inh, BJeLR lethal)
CCCCC(=O)NC(=S)Nc1cccc(Cl)c1N1CCCCC1	none
Nc1nonc1C(=O)NCCN=Cc1ccccc1O	none
C=CCOc1c(Br)cc(/C=C2\SC(=Nc3ccccc3)NC2=O)cc1OC	Yp Topo-I inh 57
O=C1CN(C(=O)CSc2nc3cc(Cl)ccc3c(=O)n2Cc2ccccc2)c2ccccc2N1	Yp Topo-I inh 71
CC(C)Sc1cc(N2CCCC2)nc(-c2ccccc2)n1	none
COc1cc(C=CC(=O)O)cc(OC)c1O	none (no result: Yp Topo-I inh, PfHsp40 rescue, PrP UTR inh, BJeLR lethal)
Cc1cccc(Nc2nc(-c3c(C)nc4ccccn34)cs2)c1	none
CN(CC(=O)Nc1ccccc1-c1ccccc1)C1CCCCC1	Yp Topo-I inh 58
O=C(NC(=S)Nc1ccc2c(c1)OCO2)c1ccc(Cl)cc1	ugtP null kill 88
CC(Oc1cccc(Cl)c1)C(=O)Nc1cc(S(=O)(=O)N2CCOCC2)ccc1N1CCCCC1 (stereo not drawn)	Yp Topo-I inh 71
